Out of some 310,000 compounds screened, about 1,200 (0.39%) were called active. How the calls were made is not given here. These entries were drawn from the full list. Results with a measured potency or affinity are listed apart.

Chain of Large T antigen (Simian virus 40) (P03070 whole entry, looked up): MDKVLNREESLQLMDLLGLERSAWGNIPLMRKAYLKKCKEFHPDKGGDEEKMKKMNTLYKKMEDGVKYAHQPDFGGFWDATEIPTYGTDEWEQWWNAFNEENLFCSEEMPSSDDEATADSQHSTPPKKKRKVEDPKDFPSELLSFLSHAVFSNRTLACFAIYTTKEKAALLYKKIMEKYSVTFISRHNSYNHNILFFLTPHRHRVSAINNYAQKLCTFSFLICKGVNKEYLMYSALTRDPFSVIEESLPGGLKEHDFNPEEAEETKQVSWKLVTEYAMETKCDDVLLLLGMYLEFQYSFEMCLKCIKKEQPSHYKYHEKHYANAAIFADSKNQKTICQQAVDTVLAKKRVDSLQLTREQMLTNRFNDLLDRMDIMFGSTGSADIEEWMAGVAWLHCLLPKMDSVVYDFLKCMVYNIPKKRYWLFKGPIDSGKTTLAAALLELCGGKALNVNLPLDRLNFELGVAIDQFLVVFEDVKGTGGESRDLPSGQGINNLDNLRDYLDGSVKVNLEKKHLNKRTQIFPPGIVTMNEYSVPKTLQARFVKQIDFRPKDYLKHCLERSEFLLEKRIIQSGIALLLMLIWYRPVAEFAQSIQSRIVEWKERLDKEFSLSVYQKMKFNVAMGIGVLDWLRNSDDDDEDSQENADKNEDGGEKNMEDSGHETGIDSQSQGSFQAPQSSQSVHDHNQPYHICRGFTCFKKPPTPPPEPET

The assay addresses Large T antigen (Simian virus 40) (UniProt P03070). As to the kind of experiment: SV40 large T antigen inhibitors, biochemical (AID 1903). The settings on record: SV40 large T antigen ATPase/helicase inhibition assay; at 20 µM; stronger effect = higher value.
As usually defined, the inhibition is the drop in the measured response relative to a control, in per cent. As for `CCOC(=O)c1nn(-c2ccc(F)cc2)c(=O)cc1OCC(=O)N1CCN(c2ccccc2)CC1`, the inhibition was 5.17% (inactive).
The result for `CCN(CC)C(=O)C[n+]1ccc(C(N)=O)cc1` reads 4.68% (inactive).
As for `Fc1ccccc1/C=N/n1c(COc2ccccc2)n[nH]c1=S`, the figure is 6% (inactive).
With `Cc1cc(Br)cc(Cl)c1OCC(=O)NC(=O)NCc1ccccc1`, the inhibition is 1.39% (inactive).
`CCN1C(=O)[C@H]2[C@@H](c3ccc(C)cc3)N3C(=O)N(c4ccc(C(F)(F)F)cc4)C(=O)[C@@]3(Cc3ccccc3)[C@H]2C1=O`: the inhibition was 4.67% (inactive).
As for `CC(C)C[C@H](NC(=O)CCn1nnc2ccccc2c1=O)C(=O)O`, the figure is 9.82% (inactive); as for `O=C(O)CNC(=S)N(Cc1ccccc1F)C1CCCCC1`, 4.15% (inactive); as for `O=C(Oc1ccc(-c2cnc3ccccc3n2)cc1)c1cc([N+](=O)[O-])ccc1Cl`, 7.12% (inactive).
As for `O=C(Oc1ccc(-c2cnc3ccccc3n2)cc1)c1cccc([N+](=O)[O-])c1`, the figure is 3.96% (inactive); as for `COCC(C)NC(=O)c1noc2c1CCc1cc(OC)ccc1-2` (stereo not drawn), -0.97% (inactive).
As for `CCOc1ccc(NCc2cc3cc(OC)ccc3[nH]c2=O)cc1`, the figure is 28.1% (inactive).
In the case of `Cc1ccc2nc(-c3ccccc3N)[nH]c2c1`, the inhibition is -2.07% (inactive).
Regarding `Cc1ccc2nc(-c3cccc(N)c3)[nH]c2c1`, the inhibition was 5.37% (inactive).
As for `CCOC(=O)c1c(S(=O)(=O)NCc2ccc(C)o2)c(C)n(C)c1C`, the figure is 2.28% (inactive); as for `CC(C)c1ccc(CNc2ccc(N3CCOCC3)cc2)cc1`, 9.24% (inactive).
With `COc1ccc(CCC(=O)Nc2ccc(N3CCOCC3)cc2)cc1`, the inhibition was 8.67% (inactive).
The result for `COc1ccc(OCC(=O)Nc2ccc(N3CCOCC3)cc2)cc1` reads 12.4% (inactive).
Take `c1cc(CNc2ccc(N3CCOCC3)cc2)ccn1`: the inhibition was 1.95% (inactive).
As for `COc1cccc2cc(C(=O)N(Cc3cccs3)CC3CCCO3)c(=O)oc12` (stereo not drawn), the inhibition was 5.05% (inactive).
As for `CCn1cc(C2=NC(c3ccccc3)CO2)c2ccccc21` (stereo not drawn), the figure is 14.4% (inactive); as for `Cc1ccc(Sc2ncnc(N)c2[N+](=O)[O-])cc1`, 2.16% (inactive).
The result for `CNc1cc(Cl)nc(SC)n1` reads 5.2% (inactive); that for `CSc1nc(Cl)cc(Nc2ccccc2N)n1`, 22% (inactive); that for `CCNC(=O)O/N=C1\CCCCC1c1ccc([N+](=O)[O-])cc1[N+](=O)[O-]` (stereo not drawn), 11.8% (inactive).
On to `N#C/C(=C\c1coc2ccccc2c1=O)C(N)=S`, for which the inhibition is 11.5% (inactive).
As for `O=C1NN(c2ccccc2)C(=O)/C1=C\c1coc2ccc(O)cc2c1=O`, the figure is 51.3% (inactive); as for `COc1ccc(CCNC(=O)C/C(C)=N/NC(=O)C23CC4CC(CC(C4)C2)C3)cc1OC`, 5.44% (inactive).
The result for `COc1ccc(NC(=O)CC2C(=O)N(Cc3ccco3)C(=S)N2C(C)C)cc1` (stereo not drawn) reads 12% (inactive); that for `COc1ccc(-n2c(C)cc(/C=C3\SC(=S)N(Cc4ccco4)C3=O)c2C)cc1`, 2.87% (inactive); that for `COC(=O)C1=C(C)N(Cc2ccco2)C(=O)/C1=C\c1ccc(N(C)C)cc1`, 3.05% (inactive).
The result for `COC(=O)C1=C(C)N(Cc2ccco2)C(=O)/C1=C\c1ccc([N+](=O)[O-])cc1` reads 31.3% (inactive); that for `COc1ccc(N2C(=O)CC(c3cc(OC)c(OC)c(OC)c3)CC2=O)cc1`, 8.69% (inactive).
Turning to `COC(=O)c1nn(-c2nc(-c3ccc(OC)c(OC)c3)cc(C(F)(F)F)n2)cc1[N+](=O)[O-]`, the inhibition was 9.35% (inactive).
As for `Cc1ccc(Sc2ccc(/C=C3/C(=O)NN(c4ccccc4)C3=O)o2)cc1`, the figure is 20.1% (inactive).
As for `COc1ccc(Sc2ccc(/C=C3\C(=O)NN(c4ccccc4)C3=O)o2)cc1`, the figure is 32.2% (inactive); as for `COC(=O)c1ccc(N2NC(=O)/C(=C/c3ccc(-c4ccc(Cl)c(C(=O)O)c4)o3)C2=O)cc1`, 37% (inactive).
The result for `O=C1NN(c2ccccc2)C(=O)/C1=C/c1ccc(Sc2ccc(Cl)cc2)o1` reads 11.2% (inactive).
Take `O=C1NN(c2ccc(Cl)c(Cl)c2)C(=O)/C1=C/c1ccc(-c2ccccc2C(=O)O)o1`: the inhibition was 28.4% (inactive).
As for `N=C1/C(=C\c2ccc(-c3cc(Cl)cc(Cl)c3)o2)C(=O)N=C2SC=C(c3ccccc3)N12`, the figure is -1.62% (inactive); as for `O=C1NN(c2cccc(Br)c2)C(=O)/C1=C/c1ccc(-c2cc([N+](=O)[O-])ccc2O)o1`, 38.2% (inactive).
As for `N=C1/C(=C\c2ccc(-c3cccc(Cl)c3)o2)C(=O)N=C2SC=C(c3ccccc3)N12`, the figure is 7.39% (inactive); as for `COc1ccccc1N1CCN(CC(O)c2ccccc2)CC1` (stereo not drawn), -5.22% (inactive); as for `CC(=O)Nc1nc2ccc(S(=O)(=O)N3CCCCC3)cc2s1`, 11.1% (inactive).
As for `CCSC1=NCCN1S(=O)(=O)c1ccc(NC(C)=O)cc1`, the figure is 4.92% (inactive); as for `CN(C(=O)c1ccc2c(c1)CCN2S(C)(=O)=O)c1ccccc1`, -0.23% (inactive); as for `Cc1cc(C)c2c(=O)[nH]c(SCc3ccccc3C)nc2n1`, 1.53% (inactive).
As to `CCC(=O)Oc1ccc(C(=O)Nc2cccc(NC(=O)c3ccco3)c2)cc1`, the inhibition is -2.07% (inactive).
The result for `Cc1ccc(OCC(=O)Nc2ccc(F)cc2)c([N+](=O)[O-])n1` reads 6.19% (inactive); that for `Cc1ccc(NC(=O)C2CCN(S(=O)(=O)c3cnc[nH]3)CC2)cc1C`, 12% (inactive); that for `COc1ccccc1OCC(=O)Nc1nonc1NC(=O)COc1ccccc1OC`, 11.7% (inactive).
As for `CC(=O)Nc1ccc(N2CC(C)(C)C2=O)cc1`, the figure is 14.5% (inactive).
The result for `COc1ccc(F)cc1S(=O)(=O)N1CCCC(C)C1` (stereo not drawn) reads 4.43% (inactive); that for `OCCC1CN(Cc2cccc(C(F)(F)F)c2)CCN1Cc1ccccc1` (stereo not drawn), 5.73% (inactive).
With `O=C1NN(c2ccccc2)C(=O)/C1=C/c1ccc(Sc2cccc3ccccc23)o1`, the inhibition was 9.56% (inactive).
As for `O=Cc1ccc(-c2cccc(C(=O)O)c2)o1`, the figure is 8.85% (inactive); as for `CCSc1ccccc1C(=O)N1CCN(c2ccccc2F)CC1`, 4.24% (inactive).
The result for `CC(C)c1ccc(C2/C(=C(\O)c3ccc4c(c3)OCCO4)C(=O)C(=O)N2CCN2CCOCC2)cc1` (stereo not drawn) reads 10.8% (inactive); that for `Cc1ccc2nc(/C(C#N)=C/c3ccc(O)c(O)c3)[nH]c2c1`, 36.8% (inactive); that for `N#C/C(=C\c1ccncc1)c1nc2ccccc2[nH]1`, -51.6% (inactive).
The result for `Cn1c(CSCc2ccc(F)cc2)nnc1SCC(=O)N1CCN(c2ccccc2)CC1` reads 29.3% (inactive); that for `CC1=CN2C(=NC(=O)CC2(C)C(=O)N(CC(=O)NC2CCCC2)Cc2ccccc2)C=C1` (stereo not drawn), 3.88% (inactive); that for `Oc1ccc(Nc2nc(-c3ccc4ccccc4c3)cs2)cc1`, 35.8% (inactive).
Regarding `CCCc1cc(=O)[nH]c(Nc2ccc(Cl)cc2)n1`, the inhibition is 16.6% (inactive).
As for `COc1c(CC=C(C)C)c(O)cc2oc(=O)c3c4ccc(O)cc4oc3c12`, the figure is 21.6% (inactive); as for `Cc1c(O)c2ccccc2oc1=O`, 8.49% (inactive).
Consider `O=C1C=C(NC2CC2)C2(CCCCC2)O1`, for which the inhibition is 6.12% (inactive).
As for `C=CCN1C(=O)C2C3C=CC(C2C1=O)C1C2C(=O)N(CC=C)C(=O)C2C31` (stereo not drawn), the figure is 0.93% (inactive).
With `Cc1oc2cc(O)ccc2c(=O)c1-c1cnn(-c2ccccc2)c1`, the inhibition is 1.6% (inactive).
As for `Cc1oc2c(C)c(O)ccc2c(=O)c1-c1cnn(-c2ccccc2)c1`, the figure is 12.9% (inactive); as for `CC(C)N1C(=O)CCC1C(=O)NCc1ccco1` (stereo not drawn), 10.9% (inactive).
The result for `CCOC(=O)C1=C(CC)Nc2ccccc2N=C1NC(=O)Cn1cnc2ccccc2c1=O` reads -2.64% (inactive); that for `S=C(NCC1CCCO1)N1CCN(c2ccccc2)CC1` (stereo not drawn), 8.18% (inactive).
As for `CC(C)(C)OC(=O)NCCCC[C@H](NC(=O)c1nc[nH]c1C(=O)NC1CCN(C(=O)OC(C)(C)C)CC1)C(=O)OC(C)(C)C`, the figure is 3.23% (inactive).
For the compound `O=[N+]([O-])c1cccc(-c2ncc3ccccn23)c1`, the inhibition is -2.83% (inactive).
As for `Nc1c(-c2cccc([N+](=O)[O-])c2)nc2ccccn12`, the figure is 15.8% (inactive); as for `Cc1cc(NC(=O)CSCC(=O)Nc2cc(C(F)(F)F)ccc2N2CCCC2)no1`, 4.79% (inactive); as for `Nc1ncnc2c1ncn2CCOc1ccccc1`, 3.18% (inactive).
The result for `O=C(N/N=C/c1cc(Cl)c(O)c(Cl)c1)c1cc2c(ccc3ccccc32)o1` reads 29.3% (inactive).
The result for `O=C(N/N=C/c1ccc(O)c(Br)c1)c1cc2c(ccc3ccccc32)o1` reads -8.03% (inactive); that for `O=C(CCc1ccccc1)NNC(=O)c1ccccc1F`, 10.9% (inactive).
On to `Cc1ccc(Nc2nc(-c3sc(C)nc3C)cs2)cc1`, for which the inhibition is 3.8% (inactive).
As for `Cc1nc(C)c(-c2csc(Nc3ccc(F)cc3)n2)s1`, the figure is 6.12% (inactive); as for `COc1ccc(/C(C)=N\NC(=O)c2ccc3c(c2)OCO3)cc1OC`, 1.47% (inactive).
As for `Cc1c(NS(=O)(=O)c2cc(C(=O)NCCN(C)C)ccc2Cl)c(=O)n(-c2ccccc2)n1C`, the figure is 10.6% (inactive); as for `C=CCN1C(=O)CSC1=Nc1ccc(O)cc1`, 27.9% (inactive); as for `COc1ccc(N=C2SCC(=O)N2c2ccc(OC)cc2)cc1`, 13.7% (inactive).
The result for `Cc1cccc(C(=O)NCC(=O)NCC2COc3ccccc3O2)c1` (stereo not drawn) reads 23.4% (inactive).
Take `CCOc1c(/C=C(\C#N)C(N)=O)c2ccccc2n1CC`: the inhibition is 3.23% (inactive).
For `COc1ccc(Oc2nc3ccccc3n3cccc23)cc1`, the inhibition is 5.06% (inactive).
As for `CCc1ccc2[nH]c(=O)c(C(c3nnnn3CCOC)N3CCN(c4ccccc4)CC3)cc2c1` (stereo not drawn), the figure is 6% (inactive); as for `CCc1ccc2[nH]c(=O)c(C(c3nnnn3CCOC)N3CCN(c4ccc(F)cc4)CC3)cc2c1` (stereo not drawn), 16.5% (inactive); as for `CSCc1cc(N2CCOCC2)nc(-c2ccccc2)n1`, 9.12% (inactive).
The result for `O=C(Cc1ccc([N+](=O)[O-])cc1)c1c(O)cc(O)cc1O` reads 28% (inactive).

(Values after PubChem BioAssay AID1903 (Southern Research Specialized Biocontainment Screening …, 2009).)
